# In the supplement of paper PMC12632987:
# Over roughly 4,500 sequences, “median log2 fold change of GCK-ALFA target abundance (FLAG IP / Myc IP barcode read proportion)” has its median near 0.078; the lowest 2% begin near -0.6. The sample as a whole holds a higher share of the lowest values than the screen did.
# B1: GBRAP_160_4698 (protein)
# chain: TATAEKLKAFVKEEFEKAKEEIEGESREQRAVILAGTGGEILMELVEDPNATDELEDEVLAIFDDAVATLLANPNLTLEETKALIDEVEAKVLAAIDKHL
# B2: GBRAP_166_4925 (protein)
# chain: MIEEKVEEARKRLEEVIREGRADPSLTDGQITAAMAYEVAEMLKDIEDEEEKLAVVEEGLRLAKEEGLDPRRLATLTASLYGFSDEERERIDEITEKILA
# B3: GBRAP_53_6398 (protein)
# chain: AAAAIAAGLAELEALIAEVEADPTLDAADVAARAGALLKALAAAGAPEAELTALARRLAAAVAARGLGVEVSTALAATAAAAGREAVAAVFTEAAVEDLE
# B4: GBRAP_128_3157 (protein)
# chain: STEEVREETRRLLEEIRESDEEEAREIARELFALILTLSDEEAEAAVEVILELLPELSKEKLEILADVAREMRPEADPFKAELLAEVEVEALNEALELEE
# B5: GBRAP_45_5811 (protein)
# chain: SEELKETREKLEELLKKAKELAEKLKEEDPEKFTPLLELLEEAEKLLKEEPESLEAWERIEELLEEALKLALDSKKASAELLETLLEAANLALEAKELLE
# B6: GBRAP_52_5842 (protein)
# chain: MEEEARRLAEELVALAEAGREEELDALIEEIVETLSEEEVMLVLEELARLAAEADPETAEVIFDVADRLADAALAAGFDEMEMSLGLALVGAAVYKALQR
# B7: GBRAP_184_5031 (protein)
# chain: SVIERTIKADNLEELEAKLEKLKEEVKGSKADLIVTLDIKNPTEEMIKTALKRLGEMKKNGDVSSVTVGFARLLSEELIDVALKTADEEGVKVVLPISEE
# B8: GBRAP_52_6157 (protein)
# chain: MEARAEAYANALIAAVKAGDEAAIRALMEEIAATLSEEEIELMMAIVAEKVAGLTPEEQERAVEAALELEDILIAAGHDENIASYNTARVAGAAYDALQA
# B9: GBRAP_52_6039 (protein)
# chain: MEEEMRRKAEEIVELVKAGRRAEAEARIRELVATWSEEELELLGEELARLAREAEPEDLDAVMEAALMLADALEAAGYDPAFADDLLARVAAAAVENLQR
# B10: GBRAP_14_3840 (protein)
# chain: REEVRRLLLEAVERAVEEVRKFAPEEARERVEALREVLRRAVDEGLETGDLEEAERRLVEVAEAAVRELFADLPPEERGALVAVAVDELVEGFEELEERL
# B11: GBRAP_80_6763 (protein)
# chain: MMEELEEALEELSELLPELAEELRATVEALLELGVPVEDLLRLLKALVELAKLDKEKAEAILREFIAEVNEAIARGDLEEARALVIDAESDALLEVEELE
# B12: GBRAP_125_3054 (protein)
# chain: NLEEAIEALAELGKILGLSEEEVEELRKLAEKYGVKGTLYALLLAEGEEELAELVAKLTEEEVIEVLKRLLEYIKSHPNITKEEALEKLKELAEEALAKK
# B13: GBRAP_117_2592 (protein)
# chain: SATREAARAKIRATVAEVEALFKELAGLSPEEQAEALAAMRERVKAVLREVIEELGEEEAEELLDEALLDTDAETYFFLESVREDTLEELEEEEEEEERE
# B14: GBRAP_52_6014 (protein)
# chain: MRERLRAFVDEVLALVRAGKEEEARALIEELVASLNEEEIELLIDVLAERAAAARPEDQEAVWRLAEMLAEALEEAGVDEALADDLLARVAAALYAAEQA
# B15: GBRAP_83_6975 (protein)
# chain: AEEIVVAAPADRVEEAVEIAIDLAKEEGKKVTLEILTTPEQRERVLEAVERLLKEVPNIEIVVVLRGATKEEAEELEKELKEIAKELGVNADIEVLIEEP
# B16: GBRAP_26_5452 (protein)
# chain: MEEKLEALRDRLVELADELLDPETAALLKVEVDNIVALAELELEEANGDLEKELAVVEEMLEDLEEALDDLEVPEEVKEKLLEAAREAAEEIKEYLKKKS
# B17: GBRAP_26_5451 (protein)
# chain: MEELLERFRERLERAADELLDPETAALLKVAVDDIIALAELELEEANGDLEKELEIVEEMLEDLEEELEDLEVPEEVREKLLEIAREEAEEIKKALKEER
# B18: GBRAP_52_5986 (protein)
# chain: MKEEAKKIAEELVKLMLEGKEEEAEKLMKEIAENKSQEFILMVMEELAKMAKTATPEEVDAIVDTALMLGDIALEAGFDEAEIDDAEARVAAAAVENLKK
# B19: GBRAP_64_6489 (protein)
# chain: MEEIEESLEELLKLVEELLEAVKDLSEELQKKVEEVKRLVEEAKTASLEERLDLTVEAAKLLNEILKNPELTEEQKELAGLALDKASELAWLLFEAEEEE
# B20: GBRAP_11_2748 (protein)
# chain: KKEKLKEIAKAAEELAALLDKLIAEGVDNAELQAAAEKALKELAELVEKYGDESLKKLVAIIQEEFAQAKADPATAEAHWRNALAAARVLAGQVLLEIEE
# B21: GBRAP_160_4544 (protein)
# chain: KEKVEEAIKDIDERAAFVKSLVGKVSTEELINFFDVEVGSFIMELEELGLLTDELGEEIDKIADETKATLKANPNASDEEKKALIDEAAEKIKEAILKHS
# B22: GBRAP_26_5425 (protein)
# chain: LDEAVERAIERISAAAAELLDPETAAAVRAVVTDELLEAEEEIEEEDLSEEEVEELLEEVLEEIEEDLEELGVPAEKRARLVAVAEEELEEVLEEWKEER
# B23: GBRAP_78_6625 (protein)
# chain: EIKKLLEKALKKVEEAAKLATKIPSEEGIEILDHLIDAFEYIEEAIEEGGDLEKLEKALKHLEEALKEIEKLNNPELEELKKLVKEAIKLLKKAIELKKK
# B24: GBRAP_39_5692 (protein)
# chain: EEEEEDEDVVSYLQALAAGRLYETGKSLEEAYKEAKKILEEEAKRHPELKELLEELIKLADEKGEEAKEVLIGIAVLIEEGTPLEEIKEHIEKAINYFKK
# B25: GBRAP_11_2756 (protein)
# chain: KKEKLKEMAELAEKAAELVKKLLEEGVDNEELQEELEKVLKELKKLVKEYGDEADKKLVEIAEELWKKAKEDEENKEQYYKELLATLRVLSGDFLLEYEE
# B26: GBRAP_160_4385 (protein)
# chain: AAALAALAKEIEALRKEFEEEAKDLNTEETRTLAIGVLAEVAALAWENEAISEETKDKIFAIIDEAIEELKANKDAPPEEIVAITTEAFDKIIALVKAEA
# B27: GBRAP_160_4108 (protein)
# chain: SAGAEAILADFREVFAEVLELWDEVSPEELVAYYEVETGSVIMDAMENYGLSDETADRLLDIRDEAAARLLAHGNVSREEVERILAEALARIEAAVAAAA
# B28: GBRAP_9_7157 (protein)
# chain: MEELIEKVEEVIEDMLEEIKEVVPEEVKPAVEKRREEVKKRLEELGEDENATEEEIIEEAERLVRETLEEMKKLVDPETAKIVEAIALTAELEIEEIGEE
# B29: GBRAP_184_5064 (protein)
# chain: KIYEETIEVTNLEEAKEKMKELKEKIKNFKGDLIVHLKLPEFNKEIVKAILDELAEIKKAGYAKNITLGIDADTTEEEVDFLISTADEKGINVVVALREE
# Biological target: GABARAP, O95166
# Sequence (O95166 whole entry, the tested form may be a part): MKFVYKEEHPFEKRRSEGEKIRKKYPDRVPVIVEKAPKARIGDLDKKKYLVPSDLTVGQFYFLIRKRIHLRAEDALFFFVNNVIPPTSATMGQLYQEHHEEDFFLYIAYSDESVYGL
# Assay: median log2 fold change of GCK-ALFA target abundance (FLAG IP / Myc IP barcode read proportion) (log2 ratio); each designed protein is fused to an ALFA-tag nanobody in HEK293 cells to bring the named protein to FLAG-tagged glucokinase (GCK); Myc marks an untargeted standard; higher = target protein stabilised (more abundant)
# Settings: target protein: 3xFLAG-MCP-GCK-ALFA reporter; HEK293 landing pad (RPLP)
# Outline: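 HEK293 landing-pad cells received a recombined binder library fused to the ALFA nanobody and were induced with 2 μg mL^−1 doxycycline, then transfected with a plasmid encoding a FLAG-tagged target and a Myc-tagged standard. Lysates were collected after 48 h for anti-FLAG and anti-Myc immunoprecipitation, and the circular RNA barcodes were reverse transcribed, amplified and sequenced. Target abundance for each binder is the median log2 ratio of FLAG to Myc barcode read proportions. Barcodes had to reach a proportion of at least 10^−7 in both replicates, each binder needed at least 3 barcodes per replicate, a pseudocount of 10^−6 was applied, and the two replicates were pooled.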
row,Binder,median log2 fold change
1,B1,-0.69
2,B2,0.302
3,B3,0.254
4,B4,0.00897
5,B5,0.129
6,B6,-0.837
7,B7,0.0419
8,B8,-0.262
9,B9,-0.911
10,B10,0.0661
11,B11,0.0537
12,B12,-1.42
13,B13,0.191
14,B14,-0.157
15,B15,0.0242
16,B16,-0.454
17,B17,-1.2
18,B18,-0.152
19,B19,0.0238
20,B20,0.194
21,B21,0.0163
22,B22,-0.608
23,B23,0.283
24,B24,0.284
25,B25,0.0874
26,B26,-0.171
27,B27,-0.764
28,B28,-0.11
29,B29,0.127
